Whole data set: some 11,000 sequences, median “log2 fold change” near 0.00022, cut for the highest 2% near 0.34. Some of the results follow.
biological target: GST-SBP-SLBP (stem-loop binding protein) (Homo sapiens, UniProt Q14493 1-270); experiment: targeted RNA Bind-n-Seq; RBNS binding buffer: 25 mM Tris pH 7.5, 150 mM KCl, 3 mM MgCl2, 0.1% Tween, 0.5 mg/mL BSA, 1 mM DTT; 27 nM protein, 750 pM RNA pool; temperature not stated; high values mean tight binding; conditions: protein: recombinant; tags: N-terminal GST and SBP (pGEX6P1-SBP); structured_RNA
Method in brief: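 The protein, carrying a GST-SBP tag, was produced in Rosetta(DE3) pLysS E. coli, purified on glutathione, and mixed at 27 nM with 750 pM of a designed RNA oligo pool made by T7 transcription in RBNS binding buffer. RNA that bound was reverse transcribed using a barcoded primer of 10 nucleotides, amplified by PCR and sequenced on a MiSeq with 200-cycle paired-end reads. FLASH joined the reads, HISAT2 aligned them, and they were collapsed by barcode before the binding signal was taken as the DEseq binary-logarithm fold change of read counts for each sequence.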

“GGUCACGUCUCAAUCAACUCCUUAGAGGGGGGGAAAACCCCUUUGCCCUCGUUUUCAACAGCUCGCAGUCAAG” and “GGUCACGUCUCAAUCAACUCCUUAGAGGGGGGGAAAACCCCUUUGCCCUCACCGUCAACAGCUCGCAGUCAAG” are within error of each other in binding signal: 0.342 ± 0.445 log2 fold change for the first, 0.412 ± 0.444 log2 fold change for the second.

“GGUCACGUCUCAAUCAACUCCUUAGAGGGGGGGAAAACCCCUUUGCCCUCAACAUCAACAGCUCGCAGUCAAG” and “GGUCACGUCUCAAUCAACUCCUUAGAGGGGGGGAAAACCCCUUUGCCCUCCGUAUCAACAGCUCGCAGUCAAG” are within error of each other in binding signal: 0.411 ± 0.394 log2 fold change for the first, 0.307 ± 0.406 log2 fold change for the second.

“GGUCACGUCUCAAUCAACUCUACGGCAGGAGUUUACUCCUGGAAUCUCAACAGCUCGCAGUCAAG” and “GGUCACGUCUCAAUCAACUCAACAGAGGGGGGGAAAACCCCUUUACCCUCACCAUCAACAGCUCGCAGUCAAG” are within error of each other in binding signal: 0.318 ± 0.232 log2 fold change for the first, 0.341 ± 0.391 log2 fold change for the second.

“GGUCACGUCUCAAUCAACUCAAUAGAGGGGGGGAAAACCCCUUUACCCUCACCAUCAACAGCUCGCAGUCAAG” and “GGUCACGUCUCAAUCAACUCAAAAGAGGGGGGGAAAACCCCUUUACCCUCACCAUCAACAGCUCGCAGUCAAG” are within error of each other in binding signal: 0.306 ± 0.41 log2 fold change for the first, 0.563 ± 0.413 log2 fold change for the second.

“GGUCACGUCUCAAUCAACUCCACAGAGGGGGGGAAAACCCCUUUACCCUCCAUCUCAACAGCUCGCAGUCAAG” and “GGUCACGUCUCAAUCAACUCUCUAGAGGGGGGGAAAACCCCUUUACCCUCACCAUCAACAGCUCGCAGUCAAG” are within error of each other in binding signal: 0.416 ± 0.406 log2 fold change for the first, 0.354 ± 0.424 log2 fold change for the second.

“GGUCACGUCUCAAUCAACUCCAAGGAGGGGGGGAAAACCCCUUUACCCUCAAUCUCAACAGCUCGCAGUCAAG” and “GGUCACGUCUCAAUCAACUCCCUAGAGGGGGGGAAAACCCCUUUACCCUCAAUGUCAACAGCUCGCAGUCAAG” are within error of each other in binding signal: 0.482 ± 0.442 log2 fold change for the first, 0.558 ± 0.455 log2 fold change for the second.

“GGUCACGUCUCAAUCAACUCCCUAGAGGGGGGGAAAACCCCUUUACCCUCACAAUCAACAGCUCGCAGUCAAG” and “GGUCACGUCUCAAUCAACUCUAUCUCAGGAGUUUACUCCUGUAUAUUCAACAGCUCGCAGUCAAG” are within error of each other in binding signal: 0.389 ± 0.428 log2 fold change for the first, 0.337 ± 0.252 log2 fold change for the second.

“GGUCACGUCUCAAUCAACUCAAUCUCAGGAGUUUUCUCCUGUAUACUCAACAGCUCGCAGUCAAG” and “GGUCACGUCUCAAUCAACUCUUUCUCAGGAGUUUCCUCCUGUUUACUCAACAGCUCGCAGUCAAG” are within error of each other in binding signal: 0.429 ± 0.219 log2 fold change for the first, 0.312 ± 0.17 log2 fold change for the second.

“GGUCACGUCUCAAUCAACUCAUCGCCAGGAGUUUGCUCCUGUAUUUUCAACAGCUCGCAGUCAAG” and “GGUCACGUCUCAAUCAACUCAUCGUCAGGAGUUUUCUCCUGUAAACUCAACAGCUCGCAGUCAAG” are within error of each other in binding signal: 0.321 ± 0.274 log2 fold change for the first, 0.313 ± 0.233 log2 fold change for the second.

“GGUCACGUCUCAAUCAACUCUUUCUCAGGAGUUUACUCCUGUAUAUUCAACAGCUCGCAGUCAAG” and “GGUCACGUCUCAAUCAACUCAUACGAGGGGGGGAAAACCCCUUUACCCUCUCCAUCAACAGCUCGCAGUCAAG” are within error of each other in binding signal: 0.355 ± 0.213 log2 fold change for the first, 0.329 ± 0.398 log2 fold change for the second.

“GGUCACGUCUCAAUCAACUCCAUCGAGGGGGGGAAAACCCCUUUACCCUCCAAUUCAACAGCUCGCAGUCAAG” and “GGUCACGUCUCAAUCAACUCCAUCGAGGGGGGGAAAACCCCUUUACCCUCAAUAUCAACAGCUCGCAGUCAAG” are within error of each other in binding signal: 0.49 ± 0.445 log2 fold change for the first, 0.429 ± 0.437 log2 fold change for the second.

“GGUCACGUCUCAAUCAACUCAAACGAGGGGGGGAAAACCCCUUUACCCUCCAUAUCAACAGCUCGCAGUCAAG” and “GGUCACGUCUCAAUCAACUCCAAAGAGGGGGGGAAAACCCCUUUACCCUCAACCUCAACAGCUCGCAGUCAAG” are within error of each other in binding signal: 0.344 ± 0.458 log2 fold change for the first, 0.316 ± 0.391 log2 fold change for the second.

“GGUCACGUCUCAAUCAACUCCAAAGAGGGGGGGAAAACCCCUUUACCCUCACUUUCAACAGCUCGCAGUCAAG” and “GGUCACGUCUCAAUCAACUCAGAAGAGGGGGGGAAAACCCCUUUACCCUCCAAAUCAACAGCUCGCAGUCAAG” are within error of each other in binding signal: 0.398 ± 0.419 log2 fold change for the first, 0.431 ± 0.433 log2 fold change for the second.

“GGUCACGUCUCAAUCAACUCCAAAGAGGGGGGGAAAACCCCUUUACCCUCCGUUUCAACAGCUCGCAGUCAAG” and “GGUCACGUCUCAAUCAACUCCAAAGAGGGGGGGAAAACCCCUUUACCCUCCGCAUCAACAGCUCGCAGUCAAG” are within error of each other in binding signal: 0.395 ± 0.435 log2 fold change for the first, 0.352 ± 0.42 log2 fold change for the second.

“GGUCACGUCUCAAUCAACUCCAAAGAGGGGGGGAAAACCCCUUUACCCUCCACAUCAACAGCUCGCAGUCAAG” and “GGUCACGUCUCAAUCAACUCCAAAGAGGGGGGGAAAACCCCUUUACCCUCGUCCUCAACAGCUCGCAGUCAAG” are within error of each other in binding signal: 0.399 ± 0.418 log2 fold change for the first, 0.369 ± 0.406 log2 fold change for the second.

“GGUCACGUCUCAAUCAACUCACACGAGGGGGGGAAAACCCCUUUACCCUCUCUAUCAACAGCUCGCAGUCAAG” and “GGUCACGUCUCAAUCAACUCUUCCGAGGGGGGGAAAACCCCUUUACCCUCACUAUCAACAGCUCGCAGUCAAG” are within error of each other in binding signal: 0.553 ± 0.407 log2 fold change for the first, 0.347 ± 0.442 log2 fold change for the second.

“GGUCACGUCUCAAUCAACUCUAUCGAGGGGGGGAAAACCCCUUUACCCUCACACUCAACAGCUCGCAGUCAAG” and “GGUCACGUCUCAAUCAACUCAAUCGAGGGGGGGAAAACCCCUUUACCCUCACUCUCAACAGCUCGCAGUCAAG” are within error of each other in binding signal: 0.573 ± 0.408 log2 fold change for the first, 0.375 ± 0.412 log2 fold change for the second.

“GGUCACGUCUCAAUCAACUCUCCCGAGGGGGGGAAAACCCCUUUACCCUCACUAUCAACAGCUCGCAGUCAAG” and “GGUCACGUCUCAAUCAACUCCAUCGAGGGGGGGAAAACCCCUUUACCCUCACUCUCAACAGCUCGCAGUCAAG” are within error of each other in binding signal: 0.31 ± 0.449 log2 fold change for the first, 0.322 ± 0.422 log2 fold change for the second.

“GGUCACGUCUCAAUCAACUCACACGAGGGGGGGAAAACCCCUUUACCCUCUACCUCAACAGCUCGCAGUCAAG” showed a binding signal of 0.472 ± 0.426 log2 fold change.
